Growth inhibition data for 40 compounds are collected here from PubChem BioAssay (NCI).

Each structure is given as a SMILES string. This is part of a sample that, as a whole, favours compounds with a hit. Of some 79,000 tested, about 15% had one in any assay. Unmarked numbers belong to inactive results. Active and inactive are the calls of the source. No stated cut-off is given here; in the data, active means growth inhibition above about 70%; inactive means the rest.

A short description of the first test: NCI Yeast Anticancer Drug Screen. Data for the mlh1 rad18 strain (AID 175). The conditions noted are these: S. cerevisiae mlh1 rad18 strain growth inhibition; at 50.0 µM (retest, dose inferred, filed as 5.0); hits give high values. The gist of the method:
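Growth inhibition of the yeast strain was measured after compound exposure and expressed relative to vehicle-treated controls. The strain carries defined defects in DNA damage repair.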
For the compound `COC(OC)(c1ccccc1)C(Br)Br`, the growth inhibition is 59%.
Still for that read-out and setting: the figure for `Cc1ccc(S(=O)(=O)OCCc2ccc(Cl)cc2)cc1` is -12%; for `O=C(CC(=O)c1ccncc1)c1ccccc1` it is 99% (active); for `CCN1CCC(O)(/C=C/c2ccccc2)C(C(=O)/C=C/c2ccccc2)C1` (stereo not given) it is 93% (active).
Still for that read-out and setting: in the case of `O=C(O)c1cc(Br)ccc1OCc1ccc(Cl)cc1` it was 12%.
The same measure, in the same setting: the figure for `Cc1ccc(C2COc3cc(O)c(O)cc3C2)cc1` (stereo not given) is 99% (active).
In the case of `COC(=O)c1c2oc3c(C(=O)OC)cccc3nc-2cc(N)c1=O`, the growth inhibition is 44%.
Still for that read-out and setting: the figure for `CC(=O)NCCN(C)C` is 4%; for `N=c1scc(-c2ccccc2)n1/N=C/c1cccnc1` it is 96% (active).
Same read-out and setting: the figure for `C(=C/c1ccccc1)/C=N/Nc1ccccc1` is -79%; for `OC(Cc1ccc(Br)cc1)CN1CCC(c2ccccc2)CC1` (stereo not given) it is 88% (active); for `O=C1C(Cl)=C(Nc2ccc(S(=O)(=O)O)cc2)C(=O)c2ccccc21` it is 99% (active).
Still for that read-out and setting: in the case of `CC1(CO)CCCC2(C)C3=C(CCCC3)CCC12` (stereo not given) it was 95% (active); in that of `Cc1cc2nc(CC(=O)c3ccc4ccccc4c3)c(=O)[nH]c2cc1C`, -28%.
Take `CN(CCO)CCn1cnc2c1c(=O)n(C)c(=O)n2C`: the growth inhibition is -1%.
In the case of `O=C1c2ccccc2CC(Br)c2ccccc21` (stereo not given), the growth inhibition is 98% (active).
As to `Cc1cccc2c(CBr)cc(=O)[nH]c12`, the growth inhibition is 97% (active).
For the compound `CC(=O)CC1CCC(=O)/C=C/C(=O)OC(CC(C)=O)CCC(=O)/C=C/C(=O)O1` (stereo not given), the growth inhibition is 56%.
On the same count and under the same terms, the figure for `CCN(CC)CC(O)c1c(-c2ccccc2)c(-c2ccccc2)c2n1CCC2` (stereo not given) is 92% (active).
On the same count and under the same terms, in the case of `CC1(C)CC[C@]2(C(=O)O)[C@H](O)C[C@]3(C)C(=CC[C@@H]4[C@@]5(C)CC[C@H](OC6OCC(O)C(O)C6OC6OCC(O)C(O)C6OC6OCC(O)C(O)C6O)C(C)(C)[C@@H]5CC[C@]43C)[C@@H]2C1` (stereo not given in full) it was 53%; in that of `Cc1ccc(NC(=O)/C(CC(=O)c2sc(Nc3ccc(Cl)c(Cl)c3)nc2C)=N\Nc2ccc([N+](=O)[O-])cc2[N+](=O)[O-])c(C)c1`, 96% (active).
`CC(=O)N=C1N(/C=C2\C(=O)Oc3ccccc3C2=O)C(=O)/C(=C/c2ccc(Cl)cc2Cl)N1C`: the growth inhibition is 91% (active).
Still for that read-out and setting: the figure for `COC1OC2COC(c3ccccc3)OC2C(NC(=S)SCc2ccccc2)C1O` (stereo not given) is 98% (active); for `O=C(CCN1CCCCC1)N1CCc2c([nH]c3ccccc23)C1c1cccnc1` (stereo not given) it is -4%; for `Cc1ccc(Sc2ccc(C)cc2[N+](=O)[O-])c([N+](=O)[O-])c1` it is 53%.
Still for that read-out and setting: the figure for `O=c1c2cc3ccccc3cc2c(=O)n2n1CC=CC2` is 46%; for `ClC(Cl)=C1C(=C(Cl)Cl)C(Cl)(Cl)C1(Cl)Cl` it is 98% (active).
In the case of `Cc1c(C(=O)N(CCO)CCO)[n+](=O)c2ccccc2n1[O-]`, the growth inhibition is 13%.
The same measure, in the same setting: in the case of `CN(C)c1cc(N(C)C)c2cc(-c3ccccc3)sc2n1` it was 94% (active); in that of `O=C(Nc1ccccc1O)/C(Cl)=C/Cl`, 96% (active); in that of `Cc1ccccc1SCc1nc2ccccc2c(C)[n+]1[O-]`, 89% (active).
Regarding `Oc1ccc2c(ccc3ccccc32)c1`, the growth inhibition is 99% (active).
Turning to `O=C1c2ccccc2C(=O)N1C(=NCc1ccccc1)c1ccccc1`, the growth inhibition was 78% (active).
Still for that read-out and setting: in the case of `Cc1cc(Cl)cc2c1OCN(C)C2` it was 94% (active); in that of `CC(C)C(=O)/C=C/c1ccc(Cl)cc1Cl`, 48%.
Turning to `CC(C)C(=O)c1ccc([N+](=O)[O-])o1`, the growth inhibition is 98% (active).
Still for that read-out and setting: the figure for `CSc1c(S(C)=O)c2ccccc2n1C` (stereo not given) is 20%; for `O=C(CCCCN1CCN2c3ccccc3CCC2C1)c1ccccc1` (stereo not given) it is 83% (active); for `COC(=O)c1ccc(C)cc1CC1Cc2cc(C)ccc2C1=O` (stereo not given) it is 85% (active).
In the case of `Cc1cc(Nc2ccc(N=Nc3ccc(O)c4ncccc34)cc2)nc(C)n1`, the growth inhibition was 37%.

The test is the same for the next values; noted with them: S. cerevisiae mlh1 rad18 strain growth inhibition; at 50.0 µM; hits give high values.
Consider `COC(OC)(c1ccccc1)C(Br)Br`, for which the growth inhibition is 84.8% (active).
Same read-out and setting: in the case of `Cc1ccc(S(=O)(=O)OCCc2ccc(Cl)cc2)cc1` it was -7.75%; in that of `O=C(CC(=O)c1ccncc1)c1ccccc1`, 98% (active); in that of `CCN1CCC(O)(/C=C/c2ccccc2)C(C(=O)/C=C/c2ccccc2)C1` (stereo not given), 96% (active).
Take `O=C(O)c1cc(Br)ccc1OCc1ccc(Cl)cc1`: the growth inhibition was 52.9%.
On the same count and under the same terms, the figure for `Cc1ccc(C2COc3cc(O)c(O)cc3C2)cc1` (stereo not given) is 99.4% (active); for `COC(=O)c1c2oc3c(C(=O)OC)cccc3nc-2cc(N)c1=O` it is 22.5%; for `CC(=O)NCCN(C)C` it is 88.8% (active).
For `N=c1scc(-c2ccccc2)n1/N=C/c1cccnc1`, the growth inhibition was 95.8% (active).
The same measure, in the same setting: in the case of `C(=C/c1ccccc1)/C=N/Nc1ccccc1` it was 2.35%; in that of `OC(Cc1ccc(Br)cc1)CN1CCC(c2ccccc2)CC1` (stereo not given), 79% (active).
Still for that read-out and setting: the figure for `O=C1C(Cl)=C(Nc2ccc(S(=O)(=O)O)cc2)C(=O)c2ccccc21` is 99.4% (active).
Take `CC1(CO)CCCC2(C)C3=C(CCCC3)CCC12` (stereo not given): the growth inhibition is 46.4%.
On the same count and under the same terms, in the case of `Cc1cc2nc(CC(=O)c3ccc4ccccc4c3)c(=O)[nH]c2cc1C` it was 96.7% (active).
With `CN(CCO)CCn1cnc2c1c(=O)n(C)c(=O)n2C`, the growth inhibition is -5.9%.
For the compound `O=C1c2ccccc2CC(Br)c2ccccc21` (stereo not given), the growth inhibition was 97.7% (active).
`Cc1cccc2c(CBr)cc(=O)[nH]c12`: the growth inhibition was 95.7% (active).
On the same count and under the same terms, the figure for `CC(=O)CC1CCC(=O)/C=C/C(=O)OC(CC(C)=O)CCC(=O)/C=C/C(=O)O1` (stereo not given) is -81.7%; for `CCN(CC)CC(O)c1c(-c2ccccc2)c(-c2ccccc2)c2n1CCC2` (stereo not given) it is 47.6%.
Consider `CC1(C)CC[C@]2(C(=O)O)[C@H](O)C[C@]3(C)C(=CC[C@@H]4[C@@]5(C)CC[C@H](OC6OCC(O)C(O)C6OC6OCC(O)C(O)C6OC6OCC(O)C(O)C6O)C(C)(C)[C@@H]5CC[C@]43C)[C@@H]2C1` (stereo not given in full), for which the growth inhibition is 52%.
With `Cc1ccc(NC(=O)/C(CC(=O)c2sc(Nc3ccc(Cl)c(Cl)c3)nc2C)=N\Nc2ccc([N+](=O)[O-])cc2[N+](=O)[O-])c(C)c1`, the growth inhibition was 96.8% (active).
On the same count and under the same terms, the figure for `CC(=O)N=C1N(/C=C2\C(=O)Oc3ccccc3C2=O)C(=O)/C(=C/c2ccc(Cl)cc2Cl)N1C` is 91.6% (active); for `COC1OC2COC(c3ccccc3)OC2C(NC(=S)SCc2ccccc2)C1O` (stereo not given) it is 99% (active); for `O=C(CCN1CCCCC1)N1CCc2c([nH]c3ccccc23)C1c1cccnc1` (stereo not given) it is -14.4%.
On the same count and under the same terms, in the case of `Cc1ccc(Sc2ccc(C)cc2[N+](=O)[O-])c([N+](=O)[O-])c1` it was -8.85%; in that of `O=c1c2cc3ccccc3cc2c(=O)n2n1CC=CC2`, 10.8%; in that of `ClC(Cl)=C1C(=C(Cl)Cl)C(Cl)(Cl)C1(Cl)Cl`, 88.2% (active).
On to `Cc1c(C(=O)N(CCO)CCO)[n+](=O)c2ccccc2n1[O-]`, for which the growth inhibition was 65.7%.
Same read-out and setting: the figure for `CN(C)c1cc(N(C)C)c2cc(-c3ccccc3)sc2n1` is 63%; for `O=C(Nc1ccccc1O)/C(Cl)=C/Cl` it is 99.3% (active); for `Cc1ccccc1SCc1nc2ccccc2c(C)[n+]1[O-]` it is 59.9%.
For `Oc1ccc2c(ccc3ccccc32)c1`, the growth inhibition is 99.2% (active).
Still for that read-out and setting: in the case of `O=C1c2ccccc2C(=O)N1C(=NCc1ccccc1)c1ccccc1` it was 83.2% (active).
In the case of `Cc1cc(Cl)cc2c1OCN(C)C2`, the growth inhibition is 99.5% (active).
Take `CC(C)C(=O)/C=C/c1ccc(Cl)cc1Cl`: the growth inhibition was 40.3%.
Still for that read-out and setting: the figure for `CC(C)C(=O)c1ccc([N+](=O)[O-])o1` is 98.5% (active); for `CSc1c(S(C)=O)c2ccccc2n1C` (stereo not given) it is -26.4%.
The same measure, in the same setting: the figure for `O=C(CCCCN1CCN2c3ccccc3CCC2C1)c1ccccc1` (stereo not given) is 68.9%.
With `COC(=O)c1ccc(C)cc1CC1Cc2cc(C)ccc2C1=O` (stereo not given), the growth inhibition was 70.7% (active).
The same measure, in the same setting: the figure for `Cc1cc(Nc2ccc(N=Nc3ccc(O)c4ncccc34)cc2)nc(C)n1` is 75.5% (active).
